Compound activity deposited in PubChem by National Center for Advancing Translational Sciences (NCATS).
This is a sample that favours compounds with a hit; in the whole collection about 7.9% have one here.
Lassa entry inh: Lassa virus entry inhibition | 300,000 tested, 1.2% active | AID 540256 | Potency, µM (top dose mostly 37.9 µM), usual class: inhibitors | Lassa virus pseudotype entry inhibition, cell reporter; calls by dose curve; tested in HEK293 cells; further: nearly all actives have a fitted effect of over 50% in size
HCV inhibitor: HCV inhibition | Huh7.5.1 HCVcc-Cre infection, luciferase reporter, 44 h | Potency, µM (highest dose often 41.8 µM), usual class: inhibitors | 340,000 tested, 3.4% active; active means well fitted inhibition curve with a large enough effect; inconclusive means small, poorly fitted or top-dose-only effect, or another doubt; inactive means no such curve, though single readings can be large or run the other way
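Compounds are dispensed onto cells plated 4 h earlier at 1,000 per well, with HCVcc-Cre virus (about 0.5 moi) added next. Following 44 h of culture, luminescent signal is measured for 15 sec after 15 min with substrate at room temperature.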
HCMV antiviral: blocks human cytomegalovirus replication; 410,000 tested, 4.5% active; HFF cells, HCMV-luciferase reporter, 72 h; hits give low values; activity change, negative = inhibition, % at 57.5 µM; in the data active means activity change below about -60%; inconclusive means no clear call, values can overlap the other calls; inactive means above about -39%
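Inhibition of viral replication was scored as loss of reporter luminescence in HFFs infected with HCMV-luciferase (MOI 1 PFU/cell) for 72 h; compounds tested at 2 doses, normalized to buffer and Salinomycin controls.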
MARV entry inh: blocks Marburg virus binding to or entry into cells; Marburg virus pseudotyped entry inhibition, cell reporter; Potency, µM (doses to about 37.8 µM), hits mostly inhibitors; 300,000 tested, 1.8% active; AID 540276; calls by dose curve; tested in HEK293 cells
FMDV antiviral: antivirals against foot and mouth disease virus. 410,000 tested, 1.2% active. FMDV antiviral cell-based qHTS. Potency, µM (series often up to 57.9 µM), hits mostly inhibitors. AID 1159524; calls by dose curve; tested in HEK293T cells; further: read-out not given here; nearly all actives have a fitted effect of over 45% in size
Of the large screens only hits and unclear results are named; the others gave an inactive call.

CC1(C)CC(=O)C=C(c2cccc(OC(=O)c3ccc(-c4ccccc4)cc3)c2)C1=O	none (no result: Lassa entry inh, HCV inhibitor, MARV entry inh)
CC(NC(=O)CSc1nc2c(c(C(F)(F)F)n1)CCc1ccccc1-2)c1ccccc1 (centres undefined)	Lassa entry inh inconclusive, HCV inhibitor 13µM, HCMV antiviral inconclusive, MARV entry inh inconclusive, FMDV antiviral inconclusive
CN(CC(=O)Nc1cccc(F)c1)C(=O)c1cc(-c2cccs2)nn1-c1ccccc1	HCV inhibitor 11µM, FMDV antiviral inconclusive
O=C(O)c1ccccc1N/N=C/C1=C(N2CCOCC2)C(=C\c2ccccc2)/CC1	none
CCCCC(=O)N(C)c1c(CC)nc2c(OCCC3CCCCC3)cccn12	HCMV antiviral -98, FMDV antiviral inconclusive (no result: Lassa entry inh, HCV inhibitor, MARV entry inh)
CCCC(C)NC(=S)NC(=O)c1cc(S(=O)(=O)N2CCOCC2)ccc1C (centres undefined)	HCV inhibitor inconclusive, HCMV antiviral -70, MARV entry inh inconclusive, FMDV antiviral inconclusive
CCCCCC(C)NC(=S)NC(=O)c1cc(S(=O)(=O)N2CCOCC2)ccc1C (centres undefined)	Lassa entry inh inconclusive, HCV inhibitor inconclusive, HCMV antiviral -62, MARV entry inh inconclusive, FMDV antiviral inconclusive
CCCCC(=O)N(C)c1c(CC)nc2c(OCC3CCCCC3)cccn12	HCMV antiviral -64 (no result: Lassa entry inh, HCV inhibitor, MARV entry inh)
COc1ccccc1OCCCCN1CCN(C(c2ccccc2)c2ccccc2)CC1	Lassa entry inh 18µM, HCV inhibitor 11µM, HCMV antiviral inconclusive, MARV entry inh inconclusive
O=C(CSc1nc2c(c(C(F)(F)F)n1)CCc1ccccc1-2)NCc1ccco1	HCV inhibitor inconclusive
COc1cccc(NC(=O)CN2CCC(NC(=O)c3ccccc3C)CC2)c1	none (no result: Lassa entry inh, HCV inhibitor, MARV entry inh)
N#CCSc1nnc(COc2cccc3ccccc23)n1-c1ccccc1	Lassa entry inh inconclusive, HCV inhibitor inconclusive, MARV entry inh inconclusive, FMDV antiviral 14µM
COc1ccc(CCN2CCCn3c2nc2c3c(=O)n(CC(C)C)c(=O)n2C)cc1OC	HCV inhibitor 10µM, FMDV antiviral inconclusive (no result: Lassa entry inh, MARV entry inh)
C(=NN1CCCCCC1)c1c[nH]c2ccccc12	none
CCc1ccc(C2CC(=O)c3c([nH]c(C(=O)OC4CCCCCC4)c3C)C2)cc1 (centres undefined)	none (no result: HCV inhibitor)
Brc1ccc2[nH]cc(/C=N/N3CCCCC3)c2c1	HCV inhibitor inconclusive, HCMV antiviral -84
Cc1ccc(C2=NOC(=O)/C2=C\C=C\c2ccccc2)cc1	Lassa entry inh inconclusive, HCV inhibitor inconclusive, HCMV antiviral -109, MARV entry inh inconclusive, FMDV antiviral 14µM
CCN(CC)CCC[C@H](C)N=C(c1ccccc1)c1c(O)n(C)c(=O)n(C)c1=O	none (no result: Lassa entry inh, HCV inhibitor, HCMV antiviral, FMDV antiviral)
N#CC1=C(N)C(C#N)(C#N)[C@H](c2ccoc2)[C@H]2CN(Cc3ccccc3)CC=C12	HCMV antiviral inconclusive, MARV entry inh 6.3µM, FMDV antiviral inconclusive
CC(=O)OC1C(=O)OCC23CCC4(C)OC4C2OC2CC(OC(=O)C=CC=CC(=O)OCCC1C)C3(C)C21CO1 (centres undefined)	Lassa entry inh inconclusive, HCMV antiviral -96, MARV entry inh inconclusive (no result: HCV inhibitor, FMDV antiviral)
N#C/C(=C\c1c[nH]c2ccccc12)C(=O)Nc1ncc(Cc2ccc(Cl)cc2Cl)s1	Lassa entry inh inconclusive, HCV inhibitor 35µM, MARV entry inh inconclusive
CCCn1c(NC(=O)c2ccccc2)nc2ccccc21	HCV inhibitor inconclusive
CC[C@@H]1CCCCc2ccccc2[C@@H](C(=O)C[C@@H](O)CC(C)=O)OC1=O	HCMV antiviral inconclusive (no result: Lassa entry inh, MARV entry inh)
COC(=O)c1cn(C(=O)c2ccc(F)cc2)c2ccccc12	none (no result: Lassa entry inh, MARV entry inh)
Cc1ccc(C)c2c(N)c3c(nc12)CCCCC3 (tested in a mixture with another compound)	HCV inhibitor inconclusive, HCMV antiviral -70
COC1=C[C@H](C(=O)NCc2ccccn2)[C@@]2(C)Cc3ccccc3[C@@H]2CC1=O	none (no result: Lassa entry inh, HCV inhibitor, HCMV antiviral, FMDV antiviral)
Cc1cccc(Cn2c(=O)c3c(nc4n3CCCN4Cc3ccccc3)n(C)c2=O)c1	HCV inhibitor 11µM, MARV entry inh inconclusive, FMDV antiviral inconclusive
O=C(c1ccccc1)N1CCN(CC(O)COc2ccc(Br)cc2)CC1 (centres undefined)	none (no result: Lassa entry inh, MARV entry inh)
CN1CCN(CCCCOc2ccccc2C=O)CC1	Lassa entry inh inconclusive, HCV inhibitor 10µM, MARV entry inh inconclusive
CCc1nc2c(OCCC3CCCCC3)cccn2c1N(C)C(=O)c1cccs1	FMDV antiviral 28µM (no result: Lassa entry inh, HCV inhibitor, MARV entry inh)
CCN(CC)CCN1C(=O)C(=O)/C(=C(\O)c2ccc(F)cc2)[C@@H]1c1ccncc1	none (no result: Lassa entry inh, HCV inhibitor, HCMV antiviral, FMDV antiviral)
C=CCSc1n[nH]c(-c2ccccc2)n1	HCMV antiviral -89, MARV entry inh inconclusive
Cc1cccc(C)c1OCc1cc(C(=O)N2CCNC(=O)C2)no1	none (no result: Lassa entry inh, MARV entry inh)
O=C(O)CCC(=O)Nc1ccc(-c2csc(Nc3cccc4ccccc34)n2)cc1	none (no result: Lassa entry inh, MARV entry inh)
COc1ccc(Oc2ccc(/C=N/NC(=O)c3cccnc3)cc2[N+](=O)[O-])cc1	HCV inhibitor inconclusive, HCMV antiviral -80 (no result: Lassa entry inh)
COc1ccc(-n2c(COc3cccc4ccccc34)nnc2SCC#N)cc1	Lassa entry inh inconclusive, HCV inhibitor inconclusive, MARV entry inh inconclusive
CC(=O)c1ccc(NC(=O)Cn2cc3c(n2)CCCC3)cc1	none (no result: HCV inhibitor)
O=C(NCCCN1CCOCC1)/C(=C/c1ccc(-c2cccc([N+](=O)[O-])c2)o1)NC(=O)c1ccccc1	none (no result: Lassa entry inh, HCV inhibitor, MARV entry inh)
COc1ccc(OC)c(-c2cc(Cl)c3c(c2)CC(CNC(=O)[C@@H]2CCCN2C(C)=O)O3)c1 (some centres undefined)	none (no result: Lassa entry inh, HCV inhibitor, HCMV antiviral, MARV entry inh)
c1ccc(OCCOCCN2CCN(C(c3ccccc3)c3ccccc3)CC2)cc1	Lassa entry inh inconclusive, HCV inhibitor inconclusive, HCMV antiviral inconclusive, MARV entry inh inconclusive
Nc1nc2c(ncn2C2OC(CO)CC2O)c(=O)[nH]1 (centres undefined)	none (no result: Lassa entry inh, HCV inhibitor, HCMV antiviral, MARV entry inh)
Cc1ccc(S(=O)(=O)N2CCOCC2)cc1C(=O)N1c2ccccc2Sc2ccccc21	HCV inhibitor 10µM, MARV entry inh inconclusive
CCc1nc2c(OCCC3CCCCC3)cccn2c1N(C)C(=O)CC(C)C	FMDV antiviral inconclusive (no result: Lassa entry inh, HCV inhibitor, MARV entry inh)
Cn1cc(/C=C(\C#N)C(=O)Nc2ncc(Cc3cccc(Cl)c3)s2)c2ccccc21	none (no result: Lassa entry inh, HCMV antiviral, FMDV antiviral)
CC1=CC2OC3CC4OC(=O)C=CC=CC(C(C)O)OCC(O)C(C)CC(=O)OCC2(CC1O)C4(C)C31CO1 (centres undefined)	Lassa entry inh inconclusive, HCMV antiviral -97 (no result: HCV inhibitor, FMDV antiviral)
CC(O)C1C=CC=CC(=O)OC2CC3OC4C5OC5(C)CCC4(COC(=O)C4OC4(C)C(O)CO1)C2(C)C31CO1 (centres undefined)	HCMV antiviral -96, MARV entry inh inconclusive (no result: Lassa entry inh, HCV inhibitor, FMDV antiviral)
CC1=NN(c2cccc(C(=O)O)c2)C(=O)/C1=C\C=C\c1ccco1	MARV entry inh inconclusive
